Counter-ions that a name gives are not always drawn.
Tests used:
Experiment in all cases: Euclidean distance of Cell Painting phenotypic profile (signed KS, 77 features) to DMSO centroid (dimensionless distance); 5 or 10 uM (library dependent); higher = stronger phenotypic change vs DMSO (phenoactivity)
Details in all cases: 48 h
786-O = test system: 786-O
Procedure, shortened: (§1)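 Harmony extracted 77 features from 20X confocal images (9 fields/well) of stained cells, scoring each as a signed Kolmogorov-Smirnov statistic against same-plate vehicle wells. The cells, five cancer lines and a healthy fibroblast line, had received library compounds for 48 h at 10 or 5 uM depending on library, with 0.1% DMSO final. Phenoactivity is the Euclidean distance from each plate-position-corrected, correlation-weighted, top-dose replicate-averaged profile to the median vehicle profile.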

A549 = test system: A549
Procedure, shortened: as §1

DU145 = test system: DU145
Procedure, shortened: as §1

FB = test system: FB
Procedure, shortened: as §1

HEPG2 = test system: HEPG2
Procedure, shortened: as §1

OVCAR4 = test system: OVCAR4
Procedure, shortened: as §1

Compound	Euclidean distance (786-O)	Euclidean distance (A549)	Euclidean distance (DU145)	Euclidean distance (FB)	Euclidean distance (HEPG2)	Euclidean distance (OVCAR4)
CN1CCN(Cc2ccc(Nc3ncc(Cl)c(Nc4ccccc4S(=O)(=O)N(C)C)n3)cc2)CC1	3.04	3.57	3.22	2.93	2.81	3.88
CC(C)C[C@H](NC(=O)CNC(=O)c1cc(Cl)ccc1Cl)B1OC(=O)C(CC(=O)O)(CC(=O)O)O1	4.77	3.73	5.36	3.94	4.23	4.36
CCC[C@H](NC(=O)/C(C#N)=C/c1cccc(Br)n1)c1ccccc1 [Degrasyn (WP1130)]	5.15	4.08	4.95	2.59	1.66	4.93
CCCC(C)NC(=O)c1ccc(Cl)c(Cl)c1 (centres undefined)	0.75	0.663	0.911	1.24	0.75	0.568
COc1ccc2[nH]cc(CCNC(C)=O)c2c1 [Melatonin]	0.969	0.391	0.808	0.749	0.681	0.982
CN1CCCN=C1/C=C/c1cccc(O)c1 [Oxantel Pamoate]	0.869	0.907	0.598	0.7	0.882	0.824
C[C@H]1[C@H](C)CC[C@]2(C(=O)O)CC[C@]3(C)C(=CC[C@@H]4[C@@]5(C)C[C@@H](O)[C@H](O)[C@@](C)(CO)[C@@H]5[C@H](O)C[C@]43C)[C@H]12 [Madecassic acid]	0.661	0.291	0.775	0.741	0.461	0.968
Cn1cc(-c2ccc3ncc(Cc4ccc5ncccc5c4)n3n2)cn1	1.26	0.825	0.747	0.784	1.92	1.31
CCCCS(=O)(=O)N[C@@H](Cc1ccc(OCCCCC2CCNCC2)cc1)C(=O)O [Tirofiban Hydrochloride]	1	1.07	1.77	1.22	0.871	1.39
O=C(Nc1cc(C(F)(F)F)ccc1N1CCCCC1)c1ccncc1	0.961	1.47	0.983	0.794	0.96	1.67
Cc1ccc2nc(NCCN)c3ncc(C)n3c2c1	0.585	1.64	1.21	1.55	2.99	1.57
O=C(O)c1cc(O)c(O)c(O)c1 [Gallic acid]	1.13	0.673	0.909	1.31	0.825	0.935
C=CC1=C(C(=O)O)N2C(=O)[C@@H](NC(=O)/C(=N\O)c3csc(N)n3)[C@H]2SC1 [Cefdinir]	0.892	0.765	2.48	1.4	1.17	0.686
CCC(=O)N1CC[C@H](Nc2ncnc3c2CN(c2cnc(OC)c(C(F)(F)F)c2)CC3)C1 [leniolisib(CDZ 173)]	1.06	1.1	1.67	1.76	0.969	1.59
CCCOC(C(=O)OC1CCN(C)CC1)(c1ccccc1)c1ccccc1 [Propiverine hydrochloride]	1.73	1.08	1.34	1.33	1.39	1.35
CC(=O)O[C@H]1C[C@@]2(C)[C@@H](C[C@@H](O)[C@H]3[C@@]4(C)CC[C@@H](O)[C@@H](C)[C@@H]4CC[C@@]32C)/C1=C(\CCC=C(C)C)C(=O)O [Fusidate Sodium]	1.27	0.59	1.88	1.32	0.533	1.2
Cn1c(Cn2ccc(C(F)(F)F)c(Oc3cc(Cl)cc(C#N)c3)c2=O)n[nH]c1=O [Doravirine (MK-1439)]	1.23	0.8	1.11	1.13	0.593	0.914
O=C(O)Cc1ccc(-c2ccccc2)cc1 [4-Biphenylacetic acid]	1.14	1.09	1.65	1.66	0.638	1.62
c1coc(CNc2ncnc3[nH]cnc23)c1 [Kinetin]	1.36	1.02	0.682	1.33	0.627	1.72
O=c1[nH]cnc2c1ncn2[C@@H]1O[C@H](CO)[C@@H](O)[C@H]1O [Inosine]	1.3	0.799	0.639	0.936	0.417	1.3
CS(=O)(=O)OCCCCOS(C)(=O)=O [Busulfan]	1.22	0.648	0.667	0.953	0.977	1.95
COc1cc(F)c(C(C)C)cc1-c1ccc(C(F)(F)F)cc1CN1C(=O)O[C@H](c2cc(C(F)(F)F)cc(C(F)(F)F)c2)[C@@H]1C [Anacetrapib (MK-0859)]	0.703	0.903	1.12	0.869	1.84	0.709
CCNC(=O)c1noc(-c2cc(C(C)C)c(O)cc2O)c1-c1ccc(CN2CCOCC2)cc1	2.96	2.83	3.5	2.77	3.91	2.67
CC(=O)OCC[N+](C)(C)C [Acetylcholine Chloride]	1.02	0.848	1.22	1	0.549	1.13
CCc1ccc(OCc2ccccc2C(=O)Nc2ccc3nc(C)cc(N)c3c2)cc1	4.35	4.14	3.63	5.25	5.11	4.53

Compound	Euclidean distance (786-O)	Euclidean distance (A549)	Euclidean distance (DU145)	Euclidean distance (FB)	Euclidean distance (HEPG2)	Euclidean distance (OVCAR4)
C[C@@H](O[C@H]1OCCN(Cc2n[nH]c(=O)[nH]2)[C@H]1c1ccc(F)cc1)c1cc(C(F)(F)F)cc(C(F)(F)F)c1 [Aprepitant]	1.15	1.83	0.905	1.05	1.43	1.3
C=CC1=C(C(=O)O)N2C(=O)[C@@H](NC(=O)/C(=N\OCC(=O)O)c3csc(N)n3)[C@H]2SC1 [Cefixime]	1.35	0.916	0.778	1.38	0.6	1.73
CCCCCCCCc1ccc(CCC(N)(CO)CO)cc1 [Fingolimod]	5.32	4	5.79	2.18	5.29	4.16
O=c1ccc2ccccc2o1 [Coumarin]	1.02	0.975	1.08	1.25	0.824	1.2
O=C1CN(/N=C/c2ccc([N+](=O)[O-])o2)C(=O)N1 [Nitrofurantoin]	1.11	0.86	1.02	0.744	0.699	0.831
C=CC[C@@H]1/C=C(\C)C[C@H](C)C[C@H](OC)[C@H]2O[C@@](O)(C(=O)C(=O)N3CCCC[C@H]3C(=O)O[C@H](/C(C)=C/[C@@H]3CC[C@@H](O)[C@H](OC)C3)[C@H](C)[C@@H](O)CC1=O)[C@H](C)C[C@@H]2OC [Tacrolimus (FK506)]	0.986	1.47	2.38	1.07	0.59	0.647
CC(=O)O[C@H]1CC[C@@]2(C)C(=CC[C@@H]3[C@@H]2CC[C@]2(C)C(c4cccnc4)=CC[C@@H]32)C1 [Abiraterone Acetate]	1.52	1.19	0.94	0.94	0.44	0.818
CCOc1cc(CC(=O)N[C@@H](CC(C)C)c2ccccc2N2CCCCC2)ccc1C(=O)O [Repaglinide]	1.98	0.783	1.26	1.42	1.04	1.55
O=c1cc(CO)occ1O [Kojic acid]	1.24	0.713	0.837	0.833	0.625	1.14
Nc1nc(N)c(N=O)c(OCC2CCCCC2)n1	1.11	1.58	0.998	1.01	0.792	1.38
Cc1cn([C@H]2O[C@@H](CO)[C@H](O)[C@H]2F)c(=O)[nH]c1=O [Clevudine]	1.08	0.649	1.79	0.837	0.504	1.03
CO[C@H]1/C=C/O[C@@]2(C)Oc3c(C)c(O)c4c(O)c(c(/C=N/N5CCN(C6CCCC6)CC5)c(O)c4c3C2=O)NC(=O)/C(C)=C\C=C\[C@H](C)[C@H](O)[C@@H](C)[C@@H](O)[C@@H](C)[C@H](OC(C)=O)[C@@H]1C [Rifapentine]	1.24	0.894	1.76	1.72	2.12	1.56
Cc1cnc(NC(=O)C2=C(O)c3ccccc3S(=O)(=O)N2C)s1 [Meloxicam]	0.664	0.746	2.37	0.881	1.84	0.784
O=C(O)c1cc(-c2ccc(F)cc2F)ccc1O [Diflunisal]	1.47	0.745	1.05	1.06	0.706	1.71
CC1=CC[C@@](O)(C(C)C)CC1 [Terpinen-4-ol]	0.644	0.999	0.827	0.873	0.873	0.882
NC1(Cc2ccc(Cl)cc2)CCN(c2ncnc3[nH]ccc23)CC1	1.5	1.13	1.5	1.39	1.17	1.39
CCCCCCCCCCCC1=C(O)C(=O)C=C(O)C1=O [Embelin]	1.85	1.18	1.4	1.6	1.16	1.88
O=C(/C=C/c1cccc(S(=O)(=O)Nc2ccccc2)c1)NO [Belinostat (PXD101)]	1.71	2.39	2.38	1.82	1.99	1.12
COc1cc2ncnc(Nc3ccc(F)c(Cl)c3)c2cc1OCCCN1CCOCC1 [Gefitinib (ZD1839)]	2.03	2.48	2.47	1.24	1.6	1.64
CCN[C@H]1CN(CCCOC)S(=O)(=O)c2sc(S(N)(=O)=O)cc21 [Brinzolamide]	1.5	1.1	1.06	1.48	0.663	2.07
COc1ccc2ccc(=O)oc2c1CC=C(C)C [Osthole]	1.34	0.749	0.86	1.14	0.394	0.956
Nc1cc(F)ccc1NC(=O)/C=C/c1cnn(C/C=C/c2ccccc2)c1	1.54	1.02	0.877	2.44	1.27	0.895
N[C@@H](C(=O)N[C@@H]1C(=O)N2C(C(=O)O)=C(Cl)CS[C@H]12)c1ccccc1 [Cefaclor]	1.19	0.817	0.688	0.8	0.709	1.53
CC(C)(C)c1cc(NC(=O)Nc2ccc(-c3cn4c(n3)sc3cc(OCCN5CCOCC5)ccc34)cc2)no1 [Quizartinib (AC220)]	3.28	2.67	1.42	1.43	2.93	1.37

Source: the supplement of paper PMC10127200
